AC50 and outcome data for seven molecules are collected here from PubChem BioAssay (EPA / NIEHS).

Calls of active or inactive are those of the source. Rule for the calls: active = hit-call score of the fitted dose curve at least 0.9, where 1 is the maximum; inactive = score below 0.9.

Experiment [1] is described as follows: ATG_E_Box_CIS: Attagene CIS-FACTORIAL HepG2 Assay for human Enhancer Box (E-box) (AID 2282936). The following applies: HepG2 E-box cis-reporter transcription, actives raise or lower the signal. In outline: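 Endogenous transcription factor activity was sensed in human HepG2 liver cells through transfected cis-promoter reporter units. After 24 h of dosing, total RNA was reverse-transcribed and reporter cDNA resolved by capillary electrophoresis.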

Experiment [2] can be described thus: ATG_M_61_CIS: Attagene CIS-FACTORIAL HepG2 Assay for M61 Transcription Factor (Internal Marker) (AID 2282937). The following applies: HepG2 Attagene CIS-FACTORIAL M61 internal marker reporter; actives raise or lower the signal. In outline:
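Background-control endpoint: HepG2 cells with cis-regulated reporter constructs, 24 h exposure, reporter mRNA detected via fluorescent primer extension and capillary electrophoresis; values from bidirectional fitting with DMSO baseline.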

Experiment [3] can be described thus: ATG_EGR_CIS: Attagene CIS-FACTORIAL HepG2 Assay for human Early Growth Response 1 (EGR1) (AID 2282938). The following applies: HepG2 Attagene CIS-FACTORIAL EGR reporter mRNA; actives raise or lower the signal. In outline:
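Endpoint derived by bidirectional fitting versus DMSO vehicle. Method: cis-promoter reporter units transfected into HepG2, 24 h dosing, RNA isolation, RT-PCR with 6-FAM primer extension and HpaI digestion, then capillary electrophoresis fluorescence detection.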

A short description of experiment [4]: ATG_M_19_CIS: Attagene CIS-FACTORIAL HepG2 Assay for M19 Transcription Factor (Internal Marker) (AID 2282939). The following applies: HepG2 Attagene CIS-FACTORIAL M19 internal marker reporter; actives raise or lower the signal. In outline: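 Internal marker readout, fitted in both directions against DMSO, from HepG2 cells carrying transfected cis-element reporter constructs; RT-PCR and capillary electrophoresis of reporter mRNA after 24 h exposure.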

The nature of experiment [5]: ATG_ERE_CIS: Attagene CIS-FACTORIAL HepG2 Assay for Estrogen Response Element (ERE) (AID 2282940). The settings on record: HepG2 ERE cis-reporter, Attagene RNA transcript; actives raise or lower the signal. The method, boiled down: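 After 24 h compound treatment, RNA from transfected HepG2 cells was reverse-transcribed, reporter cDNA PCR-amplified, FAM-labelled, HpaI-cut and resolved by capillary electrophoresis. ERE-driven cis reporter transcripts reflect endogenous factors; gain or loss scored against DMSO.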

Experiment [6] in a line: ATG_Ets_CIS: Attagene CIS-FACTORIAL HepG2 Assay for human Erythroblast Transformation Specific (ETS) (AID 2282941). The settings on record: HepG2 ETS cis-reporter transcription; AC50: actives raise or lower the signal unless noted; outcome: actives raise or lower the signal unless noted. The method, boiled down: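 RT-PCR/capillary electrophoresis fluorescence read-out of reporter mRNA; HepG2 transient multi-reporter transfection; 24 h compound exposure; gain or loss of signal fitted bidirectionally relative to DMSO.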

Experiment [7] addresses Hepatocyte nuclear factor 3-beta (Homo sapiens) (UniProt Q9Y261). Briefly: ATG_FoxA2_CIS: Attagene CIS-FACTORIAL HepG2 Assay for human Forkhead box A2 (FOXA2) (AID 2282942). The settings on record: HepG2 cis-reporter transcription factor activity, 24 h; actives raise or lower the signal. The method, boiled down:
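Measured: reporter mRNA induction or loss in HepG2 transiently carrying multiple cis-regulated reporter units, 24 h after dosing. Quantified by RT-PCR plus capillary electrophoresis, normalised to DMSO.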

Experiment [8] in a line: ATG_FoxO_CIS: Attagene CIS-FACTORIAL HepG2 Assay for human Forkhead box O (FoxO) (AID 2282943). The following applies: HepG2 Attagene cis-reporter, FoxO element, mRNA; actives raise or lower the signal. The method, boiled down:
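Values reflect reporter mRNA induction or loss in HepG2 cells 24 h post-dosing, fitted bidirectionally with DMSO as negative control and baseline. Detection used RT-PCR and fluorescence capillary electrophoresis.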

Experiment [9] in a line: ATG_GATA_CIS: Attagene CIS-FACTORIAL HepG2 Assay for human GATA Binding Protein (AID 2282944). The settings on record: HepG2 GATA cis-element reporter, Attagene multiplex mRNA; actives raise or lower the signal. The method, boiled down:
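Reporter transcripts from a GATA cis-regulated unit, among multiplexed reporters in transfected HepG2 cells, were measured by RT-PCR with capillary electrophoresis after 24 h dosing. Induction or loss scored relative to DMSO.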

The nature of experiment [10]: ATG_GLI_CIS: Attagene CIS-FACTORIAL HepG2 Assay for human Zinc Finger Protein GLI1 (AID 2282945). The following applies: HepG2, Attagene cis-factorial reporter mRNA, GLI element; actives raise or lower the signal. In outline: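 HepG2 cells transiently transfected with cis-promoter multiplexed reporter units report endogenous transcription factor activity. After 24 h chemical exposure, reporter mRNA was quantified by RT-PCR, 6-FAM labelling, HpaI digestion and capillary electrophoresis, with bidirectional fitting against DMSO.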

Experiment [11] deals with Bile acid receptor (Homo sapiens) (UniProt Q96RI1). Briefly: ATG_IR1_CIS: Attagene CIS-FACTORIAL HepG2 Assay for human Nuclear Receptor Subfamily 1 Group H Member 4 (NR1H4), IR1 submotif (AID 2282946). The settings on record: IR1 reporter transcription, actives raise or lower the signal. The method, boiled down: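 Readout: reporter transcript levels by RT-PCR with fluorescent capillary electrophoresis, from HepG2 cells transiently transfected with multiplexed cis-regulated reporters and dosed 24 h. Gain- or loss-of-signal fitted versus DMSO negative control.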
Chain of Bile acid receptor (Homo sapiens) (Q96RI1 whole entry, looked up): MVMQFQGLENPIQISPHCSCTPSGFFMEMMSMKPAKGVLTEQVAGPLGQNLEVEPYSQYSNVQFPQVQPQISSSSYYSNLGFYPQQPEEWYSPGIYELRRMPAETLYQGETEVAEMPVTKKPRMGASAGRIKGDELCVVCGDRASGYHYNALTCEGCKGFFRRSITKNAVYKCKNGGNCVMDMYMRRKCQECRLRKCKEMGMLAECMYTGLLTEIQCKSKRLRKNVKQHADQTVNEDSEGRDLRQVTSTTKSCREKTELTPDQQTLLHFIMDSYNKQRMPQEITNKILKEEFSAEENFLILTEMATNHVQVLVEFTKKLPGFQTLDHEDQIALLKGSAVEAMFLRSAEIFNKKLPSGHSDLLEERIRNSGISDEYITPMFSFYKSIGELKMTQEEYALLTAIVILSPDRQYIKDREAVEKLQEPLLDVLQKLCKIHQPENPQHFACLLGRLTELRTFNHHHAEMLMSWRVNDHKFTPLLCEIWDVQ

The nature of experiment [12]: ATG_GRE_CIS: Attagene CIS-FACTORIAL HepG2 Assay for human Glucocorticoid Response Elements (GRE) (AID 2282947). The settings on record: HepG2 GRE cis-reporter, Attagene multiplex mRNA; AC50: actives raise or lower the signal unless noted; outcome: actives raise or lower the signal unless noted. In outline: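 Cells (HepG2) bearing transfected cis-promoter reporter transcription units were treated with chemical for 24 hours. Reporter mRNA was measured via RT-PCR with capillary electrophoresis, and activity was fitted in both directions relative to DMSO.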

A short description of experiment [13]: ATG_M_32_CIS: Attagene CIS-FACTORIAL HepG2 Assay for M32 Transcription Factor (Internal Marker) (AID 2282949).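 Note: background control marker of the multiplexed CIS panel rather than a real target.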 The following applies: HepG2 Attagene cis-factorial M32 reporter, mRNA; actives raise or lower the signal. The method, boiled down: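 HepG2 transfectants (cis-regulated reporter transcription units) dosed 24 h. Reporter mRNA by RT-PCR plus CE, analysed as gain or loss relative to DMSO.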

The nature of experiment [14]: ATG_M_06_CIS: Attagene CIS-FACTORIAL HepG2 Assay for M06 Transcription Factor (Internal Marker) (AID 2282950). The settings on record: HepG2 Attagene CIS-FACTORIAL M06 internal marker reporter; actives raise or lower the signal. In outline:
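Serves as a background control readout. Transfected HepG2 exposed to compounds for 24 h, then reporter transcripts quantified by fluorescent RT-PCR and capillary electrophoresis. Both directions fitted against DMSO baseline.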

The target in experiment [15] is Hypoxia-inducible factor 1-alpha (Homo sapiens) (UniProt Q16665). The experiment can be described thus: ATG_HIF1a_CIS: Attagene CIS-FACTORIAL HepG2 Assay for human Hypoxia Inducible Factor 1 (HIF1A) (AID 2282951). The following applies: HepG2 Attagene cis-factorial HIF1a reporter transcription; actives raise or lower the signal. In outline:
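Dosed 24 h, transfected HepG2 cells yielded total RNA whose reporter transcripts were RT-PCR-amplified and sized by capillary electrophoresis using fluorescent labelling; DMSO defined baseline, with gain and loss of signal both fitted.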

For experiment [16], the target named is Hepatocyte nuclear factor 6 (Homo sapiens) (UniProt Q9UBC0). Briefly: ATG_HNF6_CIS: Attagene CIS-FACTORIAL HepG2 Assay for human Hepatocyte Nuclear Factor 6 (HNF6) (AID 2282952). The settings on record: HepG2 Attagene cis-factorial HNF6 reporter transcription; actives raise or lower the signal. In outline:
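Using cis-element reporters in HepG2 liver cells, the assay tracks endogenous factor-driven transcription 24 h post-dosing. Signal comes from 6-FAM-labelled, HpaI-digested RT-PCR fragments, with gain or loss scored against DMSO.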

Experiment [17] concerns the target Heat shock factor protein 1 (Homo sapiens) (UniProt Q00613). The experiment can be described thus: ATG_HSE_CIS: Attagene CIS-FACTORIAL HepG2 Assay for human Heat Shock Transcription Factor 1 (HSE) (AID 2282953). The following applies: HepG2 HSE cis-reporter, Attagene RNA transcription; actives raise or lower the signal. The method, boiled down:
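Endogenous transcription factor activity in transiently transfected HepG2, read as reporter mRNA by RT-PCR with fluorescent capillary electrophoresis after 24 h. Gain or loss of signal fitted versus DMSO baseline.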

A short description of experiment [18]: ATG_MRE_CIS: Attagene CIS-FACTORIAL HepG2 Assay for human Metal Responsive Element (MRE) (AID 2282954). The settings on record: HepG2 MRE cis-reporter transcription, Attagene multiplex; actives raise or lower the signal. The method, boiled down:
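Cells were transfected with cis-promoter reporter transcription units, then dosed for 24 h. RNA was reverse-transcribed, amplified, fluorescently labelled and resolved by capillary electrophoresis, and activity was fitted in both directions relative to DMSO.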

The nature of experiment [19]: ATG_PBREM_CIS: Attagene CIS-FACTORIAL HepG2 Assay for human Phenobarbital-responsive Enhancer Module (PBREM) (AID 2282955). The following applies: HepG2 PBREM cis-reporter, Attagene multiplexed transcription; actives raise or lower the signal. The method, boiled down:
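Transfected liver-derived HepG2 cells exposed 24 h; PBREM reporter transcript quantified via RT-PCR and capillary electrophoresis, with activity in either direction referenced to DMSO.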

The nature of experiment [20]: ATG_ISRE_CIS: Attagene CIS-FACTORIAL HepG2 Assay for human Interferon Regulatory Factor 1 (IRF1) binding to an Interferon-Stimulated Response Element (ISRE) (AID 2282948). The settings on record: HepG2 ISRE cis-reporter (Attagene), mRNA transcription readout; actives raise or lower the signal. The method, boiled down: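 Read-out: fluorescent RT-PCR products resolved by capillary electrophoresis, reporting endogenous transcription factor activity via ISRE-driven reporter mRNA in transfected HepG2 cells dosed for 24 h; gain or loss fitted relative to DMSO.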

Chain of Heat shock factor protein 1 (Homo sapiens) (Q00613 whole entry, looked up): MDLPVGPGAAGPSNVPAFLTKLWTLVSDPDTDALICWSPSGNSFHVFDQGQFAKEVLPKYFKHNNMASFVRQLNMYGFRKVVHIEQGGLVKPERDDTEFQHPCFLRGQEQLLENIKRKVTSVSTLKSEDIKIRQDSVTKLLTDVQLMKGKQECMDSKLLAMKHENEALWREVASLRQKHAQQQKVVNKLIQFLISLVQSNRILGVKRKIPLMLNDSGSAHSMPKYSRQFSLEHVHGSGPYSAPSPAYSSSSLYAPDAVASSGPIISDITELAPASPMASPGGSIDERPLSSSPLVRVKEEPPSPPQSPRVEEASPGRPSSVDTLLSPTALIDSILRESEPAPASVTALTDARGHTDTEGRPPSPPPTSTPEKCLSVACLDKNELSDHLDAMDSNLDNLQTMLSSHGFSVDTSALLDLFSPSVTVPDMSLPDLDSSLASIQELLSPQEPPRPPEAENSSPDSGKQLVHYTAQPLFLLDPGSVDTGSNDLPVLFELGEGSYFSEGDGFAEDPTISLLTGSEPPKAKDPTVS
Chain of Hypoxia-inducible factor 1-alpha (Homo sapiens) (Q16665 whole entry, looked up): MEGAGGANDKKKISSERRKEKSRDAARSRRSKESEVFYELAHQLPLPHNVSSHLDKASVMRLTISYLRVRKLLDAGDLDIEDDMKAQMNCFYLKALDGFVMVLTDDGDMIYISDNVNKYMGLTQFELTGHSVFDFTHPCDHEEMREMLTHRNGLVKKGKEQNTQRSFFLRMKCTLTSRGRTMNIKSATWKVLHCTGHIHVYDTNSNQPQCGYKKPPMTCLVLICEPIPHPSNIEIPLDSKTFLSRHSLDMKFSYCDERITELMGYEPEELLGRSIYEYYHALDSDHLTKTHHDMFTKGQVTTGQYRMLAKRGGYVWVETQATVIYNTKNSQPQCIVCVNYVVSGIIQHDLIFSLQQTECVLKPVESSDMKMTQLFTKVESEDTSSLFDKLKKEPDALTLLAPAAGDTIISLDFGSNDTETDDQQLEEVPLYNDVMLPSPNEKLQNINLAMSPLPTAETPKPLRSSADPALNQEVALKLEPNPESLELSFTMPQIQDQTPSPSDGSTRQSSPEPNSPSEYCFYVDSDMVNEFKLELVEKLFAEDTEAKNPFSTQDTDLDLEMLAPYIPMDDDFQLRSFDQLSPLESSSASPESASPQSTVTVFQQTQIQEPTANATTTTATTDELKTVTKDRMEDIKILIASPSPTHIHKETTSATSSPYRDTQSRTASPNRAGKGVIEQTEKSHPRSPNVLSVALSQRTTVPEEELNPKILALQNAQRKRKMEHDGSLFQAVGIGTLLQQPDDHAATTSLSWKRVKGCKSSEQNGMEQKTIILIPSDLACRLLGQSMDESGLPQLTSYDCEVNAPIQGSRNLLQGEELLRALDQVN
Chain of Hepatocyte nuclear factor 6 (Homo sapiens) (Q9UBC0 whole entry, looked up, the tested form may be a part): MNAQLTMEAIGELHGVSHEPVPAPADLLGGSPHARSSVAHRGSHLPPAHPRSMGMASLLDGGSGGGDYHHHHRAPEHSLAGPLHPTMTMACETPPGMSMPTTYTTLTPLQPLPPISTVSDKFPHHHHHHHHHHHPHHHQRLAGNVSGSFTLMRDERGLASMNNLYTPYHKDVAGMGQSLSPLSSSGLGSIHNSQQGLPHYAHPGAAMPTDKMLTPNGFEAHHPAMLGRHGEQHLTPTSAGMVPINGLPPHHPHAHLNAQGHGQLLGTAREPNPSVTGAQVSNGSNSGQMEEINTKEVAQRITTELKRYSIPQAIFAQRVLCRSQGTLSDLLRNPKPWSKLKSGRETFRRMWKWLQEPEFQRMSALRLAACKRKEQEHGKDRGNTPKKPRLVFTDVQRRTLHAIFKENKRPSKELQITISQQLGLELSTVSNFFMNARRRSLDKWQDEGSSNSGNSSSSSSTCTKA
Chain of Hepatocyte nuclear factor 3-beta (Homo sapiens) (Q9Y261 whole entry, looked up): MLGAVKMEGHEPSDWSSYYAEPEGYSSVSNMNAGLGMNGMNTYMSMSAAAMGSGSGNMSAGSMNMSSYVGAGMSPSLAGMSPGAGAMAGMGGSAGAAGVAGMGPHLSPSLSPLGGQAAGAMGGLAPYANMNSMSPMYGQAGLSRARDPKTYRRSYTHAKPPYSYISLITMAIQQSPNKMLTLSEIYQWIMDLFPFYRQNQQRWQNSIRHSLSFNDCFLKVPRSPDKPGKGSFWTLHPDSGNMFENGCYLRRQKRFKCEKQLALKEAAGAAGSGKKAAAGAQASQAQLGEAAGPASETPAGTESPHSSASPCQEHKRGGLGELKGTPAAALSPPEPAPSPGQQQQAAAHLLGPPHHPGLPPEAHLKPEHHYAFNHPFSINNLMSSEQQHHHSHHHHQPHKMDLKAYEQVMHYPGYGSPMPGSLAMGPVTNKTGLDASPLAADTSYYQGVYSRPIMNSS

One may read the AC50 as the concentration at which the activity in the assay is half-maximal. Turning to `CCCCCCCCCCCCOC(=O)c1cc(O)c(O)c(O)c1`, the AC50 was 2.92 µM (active) in experiment [1]; 6.75 µM (active) in experiment [15]; 8.12 µM (active) in [17]; 18.5 µM (active) in [18]; 21.3 µM (active) in experiment [19]. For the same molecule, the molecule was classed as inactive in [2], in experiment [3], in experiment [4], in experiment [5], in experiment [6] and in experiment [7]. For the same molecule, the result in [8], in experiment [9], in experiment [10], in experiment [11], in [12] and in [13] was inactive. The molecule was called inactive in [14] and in [16].
Consider `COC(O)c1ccccc1` (stereo unspecified), for which the outcome in [1], in experiment [2], in [3], in experiment [4], in [6] and in [7] was inactive. The outcome in experiment [8], in experiment [9], in experiment [11], in [12], in experiment [20] and in experiment [13] was inactive. In addition, the molecule was called inactive in experiment [14], in experiment [15], in [16], in experiment [17], in [18] and in experiment [19]. Also, in experiment [5], the AC50 was 18.1 µM (active).
As to `Cc1cncc(C)c1`, the result in experiment [1], in [2], in experiment [3], in [4], in [5] and in experiment [6] was inactive. Besides, the result in [7], in [8], in experiment [9], in experiment [10], in [11] and in experiment [12] was inactive. In addition, the call in experiment [20], in [13], in experiment [14], in experiment [15], in experiment [16] and in experiment [17] was inactive. In addition, in experiment [19], the result was inactive.
On to `Oc1ccc(Cc2ccccc2O)cc1`, for which the outcome in experiment [1], in experiment [2], in [3], in [4], in experiment [6] and in [7] was inactive. Also, the molecule was called inactive in [8], in [9], in experiment [11], in experiment [12], in experiment [20] and in [13]. In addition, the molecule was classed as inactive in experiment [14], in experiment [15], in [16], in experiment [17], in [18] and in experiment [19]. For the same molecule, the AC50 in experiment [5] is 7.8 µM (active).
On to `CCCCCCCC(OC)OC`, for which the outcome in experiment [1], in experiment [2], in experiment [3], in [4], in experiment [5] and in experiment [6] was inactive. Moreover, the outcome in experiment [7], in experiment [8], in [9], in experiment [11], in [12] and in [20] was inactive. For the same molecule, the outcome in [13], in experiment [14], in [15], in experiment [16], in experiment [17] and in experiment [18] was inactive. In addition, the result in [19] was inactive.
With `CC1=NN(c2ccccc2)C(=O)C1`, the result in experiment [1], in experiment [2], in experiment [3], in experiment [4], in experiment [5] and in experiment [6] was inactive. For the same molecule, the molecule was classed as inactive in experiment [7], in experiment [8], in experiment [9], in experiment [10], in experiment [11] and in experiment [12]. Moreover, the outcome in experiment [13], in experiment [14], in experiment [16], in [17] and in experiment [18] was inactive.
In the case of `Brc1cc(Br)c(Oc2c(Br)cc(Br)c(Br)c2Br)cc1Br`, the result in experiment [1], in experiment [2], in experiment [3], in experiment [4], in experiment [5] and in experiment [6] was inactive. For the same molecule, the call in experiment [7], in experiment [8], in [9], in experiment [11], in experiment [12] and in [20] was inactive. Also, the result in experiment [13], in experiment [14], in [15], in experiment [16], in experiment [17] and in experiment [18] was inactive. Moreover, the result in experiment [19] was inactive.
